In PubChem BioAssay (NCATS):
Unmarked numbers belong to inactive results. Inconclusive results are not listed. Calls of active or inactive are those of the source. Calls come from the whole dose curve; as a rule, active = well fitted inhibition curve with a large enough effect; inconclusive = small, poorly fitted or top-dose-only effect; inactive = no such curve, though single readings can be large or run the other way.

Biological target: Single-stranded DNA cytosine deaminase (Homo sapiens) (UniProt Q9GZX7)
Experiment: Validation qHTS assay for inhibitors of Activation Induced Cytidine Deaminase (AID): AID signal (AID 1347429); note: % is set by controls: 0 for no effect and ±100 for the full control effect
Settings: Recombinant AID, FRET ssDNA deamination with UDG, fluorescence; series mostly up to 115 µM; activity change, negative = inhibition: at the top concentration
In short: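 Fluorescence at 540 nm excitation and 590 nm emission reports ssDNA cytosine deamination by AID, with UDG in the same well. Compound-treated reactions ran 4 hr at room temperature with DJC20/DJC23 substrate, followed by 30 min NaOH treatment.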

Single-stranded DNA cytosine deaminase (Homo sapiens), sequence (Q9GZX7 whole entry, looked up): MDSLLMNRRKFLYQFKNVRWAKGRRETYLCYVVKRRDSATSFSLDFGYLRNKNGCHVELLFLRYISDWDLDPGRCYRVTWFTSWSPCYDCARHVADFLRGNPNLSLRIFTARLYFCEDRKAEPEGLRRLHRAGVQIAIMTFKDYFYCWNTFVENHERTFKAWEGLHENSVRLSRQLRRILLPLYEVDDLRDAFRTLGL

| Structure (SMILES) | activity change, negative = inhibition |
| --- | --- |
| O=C(O)CCCC[C@@H]1CCSS1 | 21.8% |
| O=C1/C(=C/c2ccsc2)CC/C1=C\c1cccs1 | 19.1% |
| O=C(O)CNC(=O)C(CS)Cc1ccccc1 (stereo not drawn) | 25.7% |
| Fc1ccc(C(OCCCc2cnc[nH]2)c2ccc(F)cc2)cc1 | -1.16% |
| CCOC(=O)N1CCN(/[N+]([O-])=N/Oc2ccc([N+](=O)[O-])cc2[N+](=O)[O-])CC1 | 20.2% |
| O=C1NC(=O)/C(=C/c2ccc3nccnc3c2)S1 | 24.1% |

System: not listed separately
Experiment: Primary qHTS for inhibitors of La Crosse Virus (LACV) - induced cell death in SH-SY5Y cells (AID 1508616); note: potency is the fitted concentration of half-maximal effect;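 for activity change: top concentration of the series differs between compounds; 0% = infected DMSO wells and 100% = uninfected DMSO wells; higher means more rescue of cells from virus-induced death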
Settings: SH-SY5Y LACV cytopathicity rescue, ATP luminescence, 6 d; series mostly up to 9.63 µM; activity change: at the top concentration
In short: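 Protection against LACV-induced cell death is scored in SH-SY5Y cells exposed to compounds and virus (0.01 MOI) for 6 days. Data normalized to virus-infected DMSO wells and virus-free DMSO wells.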

| Structure (SMILES) | activity change | Potency |
| --- | --- | --- |
| NCCCCC(=O)O | -8.8% |  |
| NC(=O)C1=CN(C2OC(COP(=O)(O)OP(=O)(O)OC[C@H]3O[C@@H](n4cnc5c(N)ncnc54)[C@H](OP(=O)(O)O)[C@@H]3O)C(O)C2O)C=CC1 (stereo partly drawn) | -6.8% |  |
| CCCCCCCC/C=C\CCCCCCCC(=O)NCCO | 3.21% |  |
| C[N+](C)(C)CCOP(=O)(O)OP(=O)([O-])OC[C@H]1O[C@@H](n2ccc(N)nc2=O)[C@H](O)[C@@H]1O | -24% |  |
| C=C[C@H]1CN2CC[C@@H]1C[C@@H]2[C@@H](O)c1ccnc2ccc(OC)cc12 | -13.8% |  |
| CC(C)NC[C@@H](O)c1ccc(O)c(O)c1 | -11.6% |  |
| C#C[C@]1(O)CC[C@H]2[C@@H]3CCC4=Cc5oncc5CC4(C)[C@H]3CCC21C (stereo partly drawn) | -16.1% |  |
| CC1OC1P(=O)(O)O (stereo not drawn) | 5.34% |  |
| NC[C@H]1O[C@@H](n2cnc3c(N)ncnc32)[C@H](O)[C@@H]1O | -18.6% |  |
| COc1ccc(/C=C/C(=O)Nc2ccccc2C(=O)O)cc1OC | 9.71% |  |
| COc1cccc(C(=O)NCCN2CCN(c3ccc(Cl)cc3)CC2)c1 | 8.16% |  |
| C[N+]1(C)CCC(OC(=O)C(c2ccccc2)c2ccccc2)CC1 | -10.6% |  |
| CN(C)c1ccc(/C=C2\C(=O)Nc3ccccc32)cc1 | -8.65% |  |
| Oc1cc(O)cc(/C=C/c2ccc(O)c(O)c2)c1 |  | 3160 nM (active) |
| CN1CCc2ccccc2Cc2[nH]c3ccccc3c2CC1 | -9.77% |  |
| OC[C@H]1O[C@@H](n2cnc3c(NC4CCCC4)ncnc32)[C@H](O)[C@@H]1O | -5.32% |  |
| Cc1cc(NC2CCCCC2)nc(-n2nc(C)cc2C)n1 | 41.8% |  |
| C=C[C@@H]1CN2CC[C@@H]1C[C@H]2[C@H](O)c1ccnc2ccc(OC)cc12 | -15% |  |
| CCCCCCCCCCCCCCCC(=O)OC(CC(=O)O)C[N+](C)(C)C (stereo not drawn) | 8.44% |  |
| Cc1cc(NC(=O)Nc2ccc3c(ccn3C)c2)sn1 | 24.9% |  |
| Oc1cc2c(cc1O)CN(C(=S)NCCc1ccc(Cl)cc1)CCC2 |  | 2240 nM (active) |
| O=C(c1cc(O)c(O)c([N+](=O)[O-])c1)c1ccccc1F | 34.9% |  |
| CC(C)NC[C@H](O)COc1cccc2[nH]ccc12 | 8.56% |  |
| O=C(O)CCCC[C@@H]1CCSS1 | 31.1% |  |
| O=C1/C(=C/c2ccsc2)CC/C1=C\c1cccs1 | 10.7% |  |
| O=C(O)CNC(=O)C(CS)Cc1ccccc1 (stereo not drawn) | 18.3% |  |
| O=C1NC(=O)/C(=C/c2ccc3nccnc3c2)S1 | 9.9% |  |
